Assay results taken from PubChem BioAssay (NCATS).
Inconclusive results are not listed. Active and inactive are the calls of the source. Calls follow the shape of the dose curve; as a rule, active = well fitted curve in the direction sought with a large enough effect; inconclusive = small, poorly fitted or top-dose-only effect, or another doubt; inactive = no such curve, though single readings can be large; an effect the other way counts as inactive or inconclusive.

What was measured:
[1] = qHTS to identify inhibitors of the type 1 interferon - major histocompatibility complex class I in skeletal muscle: primary screen against the NCATS Pharmaceutical Collection (AID 1347407);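 also: luminescence of HiBiT knocked into endogenous HLA-B as interferon-induced MHC class I level; % is scaled to controls: 0 for no effect and ±100 for the full control effect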
Summary of the method: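 Compounds […] were added to CRISPR-engineered HLA-B-HiBiT C25cl48 human myoblasts with 4.0 ng/ml IFN-beta. After 24 hrs at 37 C, cells were lysed and HiBiT luminescence measured.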

[2] = biological target: Protein phosphatase 1D (Homo sapiens) (UniProt O15297); experiment: RapidFire Mass Spectrometry qHTS Assay for Modulators of WT P53-Induced Phosphatase 1 (WIP1) (AID 1347424);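 also: amount of dephosphorylated VEPPL-S-QETFS peptide product formed by WIP1; series mostly up to about 63 µM; plate controls were DMSO wells for no effect and GSK830371 inhibitor control at 10 µM for full effect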
Protein phosphatase 1D (Homo sapiens), sequence (O15297 whole entry, looked up): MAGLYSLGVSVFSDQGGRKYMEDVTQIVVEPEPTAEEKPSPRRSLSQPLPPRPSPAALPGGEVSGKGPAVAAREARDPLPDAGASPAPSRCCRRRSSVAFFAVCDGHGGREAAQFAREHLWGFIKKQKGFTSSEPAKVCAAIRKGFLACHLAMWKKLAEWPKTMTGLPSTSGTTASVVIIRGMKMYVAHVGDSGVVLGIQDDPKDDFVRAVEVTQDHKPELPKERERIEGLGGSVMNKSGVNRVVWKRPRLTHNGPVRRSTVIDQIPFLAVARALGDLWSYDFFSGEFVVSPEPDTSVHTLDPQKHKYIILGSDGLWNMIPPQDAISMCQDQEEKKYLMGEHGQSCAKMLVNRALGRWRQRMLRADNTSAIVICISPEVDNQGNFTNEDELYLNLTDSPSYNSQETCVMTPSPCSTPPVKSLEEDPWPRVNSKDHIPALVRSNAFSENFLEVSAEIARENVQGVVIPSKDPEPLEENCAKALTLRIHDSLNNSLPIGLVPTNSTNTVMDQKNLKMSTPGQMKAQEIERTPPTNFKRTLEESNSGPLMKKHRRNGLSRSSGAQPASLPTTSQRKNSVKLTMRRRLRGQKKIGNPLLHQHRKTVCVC
Summary of the method: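 Mass-spectrometric measurement of dephosphorylated peptide after a 5 min room-temperature reaction of 10 nM WIP1 with 2 uM phosphopeptide, following 1 h compound preincubation in 30 mM MgCl2 buffer.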

[3] = biological target: Protein phosphatase 1D (Homo sapiens) (UniProt O15297); experiment: Rhodamine-PBP qHTS Assay for Modulators of WT P53-Induced Phosphatase 1 (WIP1) (AID 1347425); also: % of control where 0% means no effect
Summary of the method: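 5 nM WIP1 + 10 uM Rh-PBP, 50 mM Tris pH 7.5, 30 mM MgCl2, 1 mM TCEP, 0.1 mM EGTA, BSA; cpds pinned, 1 hr RT; + 10 uM phosphopeptide; fluorescence 1-min reads x 11 min; delta = f1 - f0.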

[4] = Primary qHTS for inhibitors of La Crosse Virus (LACV) - induced cell death in SH-SY5Y cells (AID 1508616);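 also: top concentration of the series differs between compounds; 0% = infected DMSO wells and 100% = uninfected DMSO wells; higher means more rescue of cells from virus-induced death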
Summary of the method: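 Cytopathicity rescue screen: compounds pinned onto SH-SY5Y cells, which are then infected with LACV (MOI 0.01) and held 6 days at 37C. Percent activity is scaled between infected DMSO control and uninfected DMSO control.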

[5] = biological target: Calcium and integrin-binding protein 1 (Homo sapiens) (UniProt Q99828); experiment: Primary qHTS for Identification of Calcium Integrin Binding Protein 1 (CIB1) Competitor (AID 1508620);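 also: GST tagged CIB1 binding a fluorescein labelled alphaIIb integrin peptide tracer; top concentration of the series differs between compounds; % is scaled to controls: 0 for no effect and ±100 for the full control effect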
Calcium and integrin-binding protein 1 (Homo sapiens), sequence (Q99828 whole entry, looked up): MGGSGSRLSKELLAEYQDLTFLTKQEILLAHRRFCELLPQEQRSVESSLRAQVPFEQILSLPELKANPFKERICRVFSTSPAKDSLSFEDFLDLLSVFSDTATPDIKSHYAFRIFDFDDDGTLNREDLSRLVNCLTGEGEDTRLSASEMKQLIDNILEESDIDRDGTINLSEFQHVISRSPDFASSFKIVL
Summary of the method: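 Fluorescence polarization competition: CIB1-GST (1 uM final) preincubated with compound 15 min at room temperature, then FITC-labeled alphaIIb peptide (100 nM final) added for another 15 min. Polarization read at Ex 480/Em 540.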

CN1CCN(C(=O)C2CCCCC2)CC1
inactive: outcome [1] | outcome [2] | outcome [3] | outcome [4] | outcome [5]

CC(=O)Nc1ccccc1
inactive: outcome [1] | outcome [2] | outcome [3] | outcome [4] | outcome [5]

CC(C)C[C@@H](N)C(=O)O
inactive: outcome [1] | outcome [2] | outcome [3] | outcome [4] | outcome [5]

O=C(/C=C/c1ccc(O)c(O)c1)O[C@@H]1C[C@@](OC(=O)/C=C/c2ccc(O)c(O)c2)(C(=O)O)C[C@@H](O)[C@@H]1O
inactive: outcome [1] | outcome [2] | outcome [3] | outcome [4] | outcome [5]

CC(O)CCCCn1c(=O)c2c(ncn2C)n(C)c1=O (stereo not given)
inactive: outcome [1] | outcome [2] | outcome [3] | outcome [4] | outcome [5]

Cc1c(NC(C)C)c(=O)n(-c2ccccc2)n1C
inactive: outcome [1] | outcome [2] | outcome [3] | outcome [4] | outcome [5]

COC(=O)N/N=C/c1c[n+]([O-])c2ccccc2[n+]1[O-]
inactive: outcome [1] | outcome [2] | outcome [3] | outcome [4] | outcome [5]

CC(=O)[C@@]1(O)CC[C@H]2[C@@H]3C[C@H](C)C4=CC(=O)C=C[C@]4(C)[C@@]3(F)[C@@H](O)C[C@@]21C
inactive: outcome [1] | outcome [2] | outcome [3] | outcome [4] | outcome [5]

CC(C)=CCC/C(C)=C/CO
inactive: outcome [1] | outcome [2] | outcome [3] | outcome [4] | outcome [5]

OCC(O)CS (stereo not given)
inactive: outcome [1] | outcome [2] | outcome [3] | outcome [4] | outcome [5]

CC(=O)N1C[C@H](O)C[C@H]1C(=O)O
inactive: outcome [1] | outcome [2] | outcome [3] | outcome [4] | outcome [5]

Cc1ccc(S(=O)(=O)NC(=O)NC2CCCCCCC2)cc1
inactive: outcome [1] | outcome [2] | outcome [3] | outcome [4] | outcome [5]

Cc1cc(=O)[nH]c(=S)[nH]1
inactive: outcome [1] | outcome [2] | outcome [3] | outcome [4] | outcome [5]

O=c1[nH]cnc2nc[nH]c12
inactive: outcome [1] | outcome [2] | outcome [3] | outcome [4] | outcome [5]

O=C(O)c1ccccc1C(=O)Nc1ccc(S(=O)(=O)Nc2nccs2)cc1
inactive: outcome [1] | outcome [2] | outcome [3] | outcome [4] | outcome [5]

O=C(O)CNC(=O)c1ccccc1I
inactive: outcome [1] | outcome [2] | outcome [3] | outcome [4] | outcome [5]

COc1nccnc1NS(=O)(=O)c1ccc(N)cc1
inactive: outcome [1] | outcome [2] | outcome [3] | outcome [4] | outcome [5]

CCCCCCCCCCOc1cc2c(=O)c(C(=O)OCC)c[nH]c2cc1OCC
inactive: activity change, negative = inhibition [1] 0.347% [at 3.83 µM] | activity change, negative = inhibition [2] 14.2% [at 6.17 µM] | activity change, negative = inhibition [3] 9.27% [at 4.81 µM] | activity change [4] 5.38% [at 0.431 µM] | activity change, negative = inhibition [5] 6.25% [at 12.4 µM]

CC1CCc2cc(F)cc3c(=O)c(C(=O)O)cn1c23 (stereo not given)
inactive: outcome [1] | outcome [2] | outcome [3] | outcome [4] | outcome [5]

CC(=O)N[C@H]1[C@H]([C@H](O)[C@H](O)CO)OC(C(=O)O)=C[C@@H]1N=C(N)N
inactive: outcome [1] | outcome [2] | outcome [3] | outcome [4] | outcome [5]

O=C(O)COC(=O)Cc1ccccc1Nc1c(Cl)cccc1Cl
inactive: outcome [1] | outcome [2] | outcome [3] | outcome [4] | outcome [5]

C[n+]1ccccc1/C=N/O
inactive: outcome [1] | outcome [2] | outcome [3] | outcome [4] | outcome [5]

N[C@@H](Cc1ccc(O)cc1)C(=O)O
inactive: activity change, negative = inhibition [1] -1.9% [at 9.18 µM] | activity change, negative = inhibition [2] 3.61% [at 12.6 µM] | activity change, negative = inhibition [3] 8.22% [at 11.5 µM] | activity change [4] 20.5% [at 0.858 µM] | outcome [5]

CCc1nnc(NS(=O)(=O)c2ccc(N)cc2)s1
inactive: outcome [1] | outcome [2] | outcome [3] | outcome [4] | outcome [5]

Cc1cc(O)cc(C)c1Cl
inactive: outcome [1] | outcome [2] | outcome [3] | outcome [4] | outcome [5]

CCOC(=O)[C@H](CCc1ccccc1)N[C@@H](C)C(=O)N1Cc2cc(OC)c(OC)cc2C[C@H]1C(=O)O
inactive: outcome [1] | outcome [2] | outcome [3] | outcome [4] | outcome [5]

CC(C)c1cc2c(cc1S(=O)(=O)O)[C@@]1(C)CCC[C@@](C)(C(=O)O)[C@@H]1CC2
inactive: outcome [1] | outcome [2] | outcome [3] | outcome [4] | outcome [5]

C=CCN1C[C@H](C(=O)N(CCCN(C)C)C(=O)NCC)C[C@@H]2c3cccc4[nH]cc(c34)C[C@H]21
inactive: outcome [1] | outcome [2] | outcome [3] | outcome [4] | outcome [5]

O=C(CCBr)N1CCN(C(=O)CCBr)CC1
inactive: outcome [1] | outcome [2] | outcome [3] | outcome [4] | outcome [5]

Cc1cc(C)nc(NS(=O)(=O)c2ccc(N)cc2)n1
inactive: outcome [1] | outcome [2] | outcome [3] | outcome [4] | outcome [5]

C/C=C1\[C@H]2C=C(C)C[C@]1(N)c1ccc(=O)[nH]c1C2
inactive: outcome [1] | outcome [2] | outcome [3] | outcome [4] | outcome [5]
